Rows were chosen to be rich in hits. Some 19% of all compounds tested hit in one or more screens of this group.
IL1B secr inh: inflammasome signaling inhibition, IL-1 beta readout; activity change, % at 57.5 µM; 4.7% of 360,000 active; AID 743279; THP-1 LPS/ATP IL-1B secretion, AlphaLISA, 16 h; hits give low values; in the data active = activity change below about -50%; inconclusive = mostly about -30% to -49%
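THP-1 cells pretreated 1 hr with compounds (up to 57.5 uM final), then stimulated with LPS (250 ng/mL final) plus ATP (1.25 mM final); secreted IL-1B measured by AlphaLISA after 16 hr, decreased signal indicating inhibition.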
HT1080NT lethal: kills 2HG-producing HT-1080-NT fibrosarcoma cells | HT-1080-NT fibrosarcoma viability, CellTiter-Glo ATP luminescence, 48 h | Potency, µM (doses to about 46.1 µM), without a hit: at the highest dose activity, negative = less viability, hits mostly cytotoxic | 1.6% of 360,000 active;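 also: NT is the 2HG producing partner of a matched IDH1 knockdown line; potency is read from the fitted curve at half-maximal effect; 0% = DMSO-treated cells and -100% = media-only wells without cells; nearly all actives have a fitted effect of over 55% in size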
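A 48-hour cytotoxicity screen used HT-1080-NT cells plated 2 hours before compound delivery. ATP-based CellTiter-Glo luminescence measured viability, normalized to DMSO and no-cell controls.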
TDP1 cell CPT: growth inhibition of DT40 Tdp1-/-;hTDP1 cells with camptothecin (screen for TDP1 inhibitors); AID 686979; chicken DT40 Tdp1-/-;hTDP1 cells + 20 nM CPT, ATP luminescence, 48 h; 12% of 420,000 active; Potency, µM (highest dose often 46.2 µM), without a hit: at the top dose activity change, negative = growth inhibition, usual class: inhibitors; also: potency is read from the fitted curve at half-maximal effect; nearly all actives have a fitted effect of over 55% in size
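Chicken DT40 Tdp1-/- cells stably complemented with human TDP1 were seeded at 400 cells/well in medium containing 20 nM camptothecin, exposed to pin-transferred compounds, and grown at 37 °C for at least 48 hr. Viability was read as ATP luminescence.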
ELG1 repair inh: ELG1-dependent DNA repair inhibition | HEK293T ELG1-luciferase reporter, luminescence, 16 h; DNA damage induced by 5-fluorouridine | Potency, µM (doses to about 46.1 µM), for inactives: at the top dose activity change, negative = inhibition, most hits filed as inhibitors | 2.3% of 330,000 active | AID 504467; also: potency is read from the fitted curve at half-maximal effect; nearly all actives have a fitted effect of over 55% in size
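Quantitative HTS, concentration-response format. 2,000 cells/well co-treated with 5-fluorouridine and compound, 16 hr in 5% CO2 at 37 °C; ONE-Glo luminescence read after 30 min.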
HT1080 IDH1KD tx: toxicity to HT-1080 IDH1 knockdown cells (counter line); Potency, µM (doses to about 46.1 µM), inactives show top-dose activity, negative = toxicity, hits mostly cytotoxic; 2% of 360,000 active; AID 686971; HT-1080 IDH1 knockdown viability, ATP luminescence, 48 h;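 also: potency is read from the fitted curve at half-maximal effect; 0% = DMSO wells and -100% = cell-free medium wells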
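After a 2 h attachment period, IDH1KD HT-1080 cells took pin-transferred compound for 48 h at 37 °C; ATP-based luminescence after 10 min room-temperature reagent incubation reported viability.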
TDP1 cell noCPT: qHTS for Inhibitors of human tyrosyl-DNA phosphodiesterase 1 (TDP1): qHTS in cells in absence of CPT; DT40 Tdp1-/- hTDP1 cells, no CPT, ATP luminescence, 48 h; Potency, µM (doses to about 46.2 µM), for inactives: top-dose activity change, negative = growth inhibition, hits mostly inhibitors; 15% of 420,000 active; AID 686978, 2013; also: potency is read from the fitted curve at half-maximal effect; nearly all actives have a fitted effect of over 55% in size
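Stably hTDP1-transfected Tdp1-null chicken DT40 cells were treated with library compounds minus camptothecin and grown for at least 48 hr at 37 °C, after which cellular ATP was quantified by luminescence.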
The depositor's hits bear a star; i = inactive; ? = inconclusive; · = no result given; [ ] = dose if it differs, or a comment. Unless noted, calls follow the shape of the dose curve; as a rule, active = well fitted curve in the direction sought with a large enough effect; inconclusive = small, poorly fitted or top-dose-only effect, or another doubt; inactive = no such curve, though single readings can be large; an effect the other way counts as inactive or inconclusive. Unless noted, % is scaled to controls: 0 for no effect and ±100 for the full control effect.

SMILES	IL1B secr inh	HT1080NT lethal	TDP1 cell CPT	ELG1 repair inh	HT1080 IDH1KD tx	TDP1 cell noCPT
CCOC(=O)c1c(NC(=O)Cc2cccs2)sc(C(=O)NC2CCCCC2)c1C	13.3	7.1%	?	?	7.2%	16.4µM*
CSc1ccccc1NC(=O)C1(C)CCN1C(=O)Cc1ccc(-c2ccccc2)cc1 (stereo unspecified)	0.3	?	?	·	?	18.4µM*
Cc1ccc(C)c(NC(=O)COc2cccc3c2CCN(Cc2ccccc2)C3=O)c1	19.3	1.0%	?	?	-0.9%	?
C[C@H](CO)N1C[C@H](C)[C@@H](CN(C)S(=O)(=O)c2ccccc2)Oc2ccc(NC(=O)Nc3ccc(C(F)(F)F)cc3)cc2C1=O	0.0	?	20.6µM*	20.6µM*	?	?
COC(=O)CCNC(=O)N1CCN(c2nnc(C)c3c(C)n(-c4ccc(Cl)cc4)nc23)CC1	·	·	-5.8%	·	·	3.0%
Cc1ccc(-c2noc(CN(C)C(=O)c3ccoc3C)n2)cc1	0.0	-24.3%	?	?	2.6%	?
Cc1c(C)n(CCN(C)C)c2ccc(C(=O)OCCN(C)C)cc12	-25.0	?	?	-12.2%	?	21.1µM*
Cc1cc2nc(NC3=NCN(CCN4CCOCC4)CN3)nc(C)c2cc1C	·	·	·	-0.4%	·	·
CCOC(=O)Cn1c(=O)n(Cc2ccco2)c(=O)c2ccc(C(=O)NCCc3ccccc3)cc21	1.1	-4.6%	18.4µM*	?	-4.3%	23.1µM*
COc1ccc2c3c(ccc2c1)C(=O)/C(=C/O)CC3	54.4	-8.1%	?	·	-20.2%	16.4µM*
CC(C)C[C@H]1CN([C@@H](Cc2ccccc2)CN2CCC[C@H]2CN2C(=O)C(=O)NC[C@@H]2Cc2ccc(O)cc2)C(=O)C(=O)N1CCc1ccccc1	-4.0	-37.4%	?	·	?	?
CC(=O)Nc1ccc(NC(=O)CSc2nnc3ccc(-c4cccnc4)nn23)cc1	18.1	5.9%	10.7%	-0.1%	-3.1%	5.5%
Cc1ccccc1-c1noc(-c2ccccc2C(=O)NCc2ccco2)n1	?	-0.5%	?	?	-6.9%	18.4µM*
COc1ccc(NC(=O)c2cc3cccc(OC)c3oc2=Nc2ccc(C(=O)O)cc2)cc1OC	-1.2	-0.4%	9.2µM*	?	-8.7%	13µM*
Cc1ccc(OCc2cc(C(=O)N3CCCC(O)C3)no2)cn1 (stereo unspecified)	24.1	3.2%	1.4%	?	19.8%	0.3%
COc1ccc(-c2noc(CSc3nnc(Cc4ccccc4)n3-c3ccccc3)n2)cc1OC	·	·	23.1µM*	·	·	13µM*
COc1ccc(OC)c(-c2csc(NC(=O)C3c4ccccc4Oc4ccccc43)n2)c1	-26.1	2.0%	9.3%	8.4%	1.5%	-3.6%
C/C(Cn1nnc([N+](=O)[O-])n1)=N\NC(=O)c1ccc(O)cc1O	4.0	23.1µM*	?	10.5%	18.4µM*	?
O=C(CS(=O)(=O)c1cccc2nsnc12)N1CCN(c2cccc(C(F)(F)F)c2)CC1	·	·	8.2µM*	·	·	20.6µM*
Cc1nn(-c2ccccc2)c(C)c1C(=O)OCC(=O)NC12CC3CC(CC(C3)C1)C2	-29.6	2.5%[9.24 µM]	?	20.6µM*	-27.7%	23.1µM*
